Experimental data reported in PubChem BioAssay AID488789 (Broad Institute, 2010).
Results with a measured potency or affinity are listed apart. Records with an inconclusive call do not appear. Activity calls are given as the source filed them.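 How the source made its calls: active means samples whose fitted half-maximal inhibition concentration is no more than ten times the top valid dose tested; inconclusive means flat response between -70 and -30, or invalid curve fit; inactive means flat within 30 of zero, potency above limit, or signal rising.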

Biological target: Trypsin (Sus scrofa) (UniProt P00761)
Sequence (P00761 whole entry, looked up): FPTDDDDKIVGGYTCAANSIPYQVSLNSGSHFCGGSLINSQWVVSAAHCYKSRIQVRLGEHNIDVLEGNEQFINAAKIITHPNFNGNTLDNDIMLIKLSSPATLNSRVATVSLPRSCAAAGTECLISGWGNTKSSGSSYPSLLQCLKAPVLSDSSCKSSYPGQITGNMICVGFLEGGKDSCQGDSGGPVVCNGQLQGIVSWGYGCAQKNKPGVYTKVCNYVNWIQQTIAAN
Assay: porcine trypsin inhibitors, dose response, selectivity assay for Rce1 protease inhibitor project, biochemical, quenched peptide fluorescence, cherry-pick (AID 488789);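 further: more negative means stronger trypsin inhibition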
Details: quenched peptide cleavage fluorescence; series mostly up to 10 µM

outcome, inactive:
COc1ccc(-n2nc(C(=O)NCC(=O)N3CCC(C)CC3)c3ccccc3c2=O)cc1
CC(Cc1cccs1)NC(=O)Nc1ccc([N+](=O)[O-])cc1 (configuration not stated)
CSc1ccc(C(=O)C2CCCN(C(=O)c3cccnc3SC)C2)cc1 (configuration not stated)
CCOc1cc(CNC2CCCC2)ccc1OCc1ccccc1Cl
Cc1ccccc1OC(C)C(=O)N1CCC(Cc2ccccc2)CC1 (configuration not stated)
CC1(C)CC2CC(C)(CN2S(=O)(=O)c2ccc(N)cc2)C1 (configuration not stated)
CCCCCCCCCCOC(=O)Cn1c(COc2ccc(C)cc2)[n+](C)c2ccccc21
CCOc1cccc(-c2nn(-c3ccccc3)cc2/C=C(/C#N)C(=O)NCCCn2ccnc2)c1
COc1ccc(NS(=O)(=O)c2c(C)cc(C)cc2C)cc1
CN1CCN(Cc2c(C(=O)N/N=C/c3cccc(Br)c3)nnn2-c2nonc2N)CC1
Cc1ccc(-c2csc(N3CCN(c4cc5c(cc4Cl)nc(-c4ccncc4)n5CCOCCO)CC3)n2)cc1
COC(=O)C(Cc1ccccc1)OS(N)(=O)=O (configuration not stated)
O=C(c1cnc(Cl)c(Cl)c1)N1CCC(Cc2ccccc2)CC1
O=C(Nc1ccc(F)cc1)Oc1ccccc1N1CCOCC1
CCN(C(=O)COC(=O)c1cc(-c2cccs2)nc2ccccc12)C1CCS(=O)(=O)C1 (configuration not stated)
Cc1cc(=O)n2ccccc2c1C#N
CC(C)C[C@H](NC(=O)c1nc[nH]c1C(=O)N1CCNCC1)C(=O)OCc1ccccc1
O=C(Nc1cc(S(=O)(=O)N2CCOCC2)ccc1N1CCCC1)c1cnccn1
CN(C)CCN(C(=O)c1ccc2ccccc2c1)c1nc2ccc(F)cc2s1
CC(C)NCC(O)COCCOc1ccc(Br)cc1 (configuration not stated)
COc1ccc(C)cc1NC(=O)CN1C(=O)COc2ccc(S(=O)(=O)N3CCOCC3)cc21
COC(=O)C1CCCN1S(=O)(=O)c1ccc2ccccc2c1 (configuration not stated)
COc1ccc(-c2cc(C(F)(F)F)nc(SCC(=O)N(C)Cc3cn(C)nc3C)n2)cc1OC
COc1ccc(C(CNC(=O)COc2cc(C)c(Cl)c(C)c2)N2CCCCC2)cc1 (configuration not stated)
N=c1c(C(=O)NCc2ccc(F)cc2)cc2c(=O)n3ccccc3nc2n1Cc1cccnc1
O=C(O)c1ccc(N/N=C/c2ccc(-c3ccccc3Cl)o2)cc1
Cc1cc(C)cc(Nc2nc(-c3ccc(S(=O)(=O)N4CCCC4)cc3)cs2)c1
O=C1NC2(C=Cc3c(ccc4ccccc34)O2)Oc2ccccc21 (configuration not stated)
CCCOc1ccccc1C(=O)NCCCC(=O)O
CN(C)c1cc(O)c(C(=S)Nc2ccccc2)c(N(C)C)c1
O=C(Nc1ccc(N2CCOCC2)c(Cl)c1)c1cc2ccccc2o1
O=C(/C=C/c1cn(-c2ccccc2)nc1-c1cccs1)NCCN1CCOCC1
Cc1cc(C)c2cc(C#N)c(NCCCNC(=O)CCC(=O)O)nc2c1
COc1ccc(C2c3c(ncn(CCCO)c3=N)Oc3ccc4ccccc4c32)cc1 (configuration not stated)
CCO[C@H]1OC(C(=O)Nc2ccccc2)=C[C@@H](c2csc3ccccc23)[C@@H]1CCCO
CCSc1nc2c(c(=O)[nH]1)C(c1ccccn1)C1=C(CC(C)(C)CC1=O)N2 (configuration not stated)
O=C(C1=C[C@@H](C2CC2)C[C@@H](OCc2ccc(CO)cc2)O1)N1CCN(Cc2ccccc2)CC1
